In PubChem BioAssay (Tox21):
Several values for one entry are separate records, joined by “and”; a condition that tells them apart may be missing. Identical values can stand only once. Inconclusive results are not listed. A call without a number means that no potency is given here. A structure can be active in one record and inactive in another. Activity calls are given as the source filed them. Unless noted, the call rests on the fitted dose curve.

How the values were obtained:
[1] = qHTS assay to identify small molecule agonists of the vitamin D receptor (VDR) signaling pathway - cell viability counter screen (AID 743224; active means well fitted curve in the direction sought with a large enough effect in the repeat runs; an effect the other way counts as inactive or inconclusive; further: nearly all actives have a fitted effect of over 50% in size; further: potency means the concentration at half of the fitted maximal effect)
Method in brief: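 Plated VDR-bla cells (4 h, 37C) received compound, incubated 16 h, then LiveBLAzer substrate 2 h RT; CellTiter-Glo added afterwards, luminescence read at 30 min.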

[2] = qHTS assay to identify small molecule agonists of the NFkB signaling pathway (AID 1159509; active means well fitted curve in the direction sought with a large enough effect in the signal ratio in the repeat runs, not every such curve was filed as active; the % refers to the signal ratio; further: series mostly up to about 61 µM)
Method in brief: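 ME-180 NFkB-bla, 2,000 cells/well, overnight plating; cpd pinned in DMSO, 5 h 37 C; B/G FRET substrate 1.5 h RT; ex 405, em 460/530 nm.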

[3] = qHTS assay to identify small molecule agonists of the NFkB signaling pathway - cell viability counter screen (AID 1159515); further: nearly all actives have a fitted effect of over 55% in size; further: potency means the concentration at half of the fitted maximal effect
Method in brief: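 Using the same wells as the NFkB reporter read, ME-180 NFkB-bla cells given compounds for 5 hr were assessed for viability via CellTiter-Glo, with luminescence taken after a 30 min room-temperature incubation.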

[4] = qHTS assay to identify small molecule agonists of the endoplasmic reticulum stress response signaling pathway (AID 1159516; active means well fitted activation curve with a large enough effect in the signal ratio in the repeat runs, not every such curve was filed as active; the % refers to the signal ratio)
Method in brief: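 An ESRE-bla HeLa cell assay: compounds were pin-transferred from DMSO onto overnight-plated cells and left 5 hr at 37 C. Substrate was then loaded for 2 hr at room temperature before reading fluorescence at 460 nm and 530 nm.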

[5] = qHTS assay to identify small molecule agonists of the endoplasmic reticulum stress response signaling pathway - cell viability counter screen (AID 1159517);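 further: HeLa cells carrying an ER stress response element beta-lactamase reporter; series mostly up to about 61 µM; nearly all actives have a fitted effect of over 50% in size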
Method in brief: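 HeLa cells carrying an ESRE-driven beta-lactamase reporter receive compound for 5 hr at 37 C. Cell viability is then gauged with CellTiter-Glo by luminescence, 30 min at room temperature.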

[6] = qHTS assay to identify small molecule antagonists of the retinoid-related orphan receptor gamma (ROR-gamma) signaling pathway - cell viability counter screen (AID 1159520; active means well fitted curve in the direction sought with a large enough effect in the repeat runs; an effect the other way counts as inactive or inconclusive; further: nearly all actives have a fitted effect of over 50% in size)
Method in brief: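 Cytotoxicity was read from cellular ATP (CellTiter-Glo luminescence) after 16 hr at 37 C with 1 uM doxycycline induction. The inducer was added 2 hr after compound transfer to Tet-on ROR gamma CHO cells.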

[7] = target: Nuclear receptor ROR-gamma (Homo sapiens) (UniProt P51449); assay: qHTS assay to identify small molecule antagonists of the retinoid-related orphan receptor gamma (ROR-gamma) signaling pathway (AID 1159521; active means well fitted curve in the direction sought with a large enough effect in the repeat runs; an effect the other way counts as inactive or inconclusive; further: nearly all actives have a fitted effect of over 50% in size; further: potency means the concentration at half of the fitted maximal effect)
Method in brief: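 Antagonist read-out: drop in luminescence (ONE-Glo) from an RORE-LUC reporter in CHO cells with doxycycline-inducible ROR-gamma; 2 hr compound pretreatment, 1 uM doxycycline, 16 hr incubation at 37 C.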

[8] = qHTS assay to identify small molecule agonists of the AP-1 signaling pathway - cell viability counter screen (AID 1159525); further: nearly all actives have a fitted effect of over 55% in size
Method in brief: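 Luminescent ATP readout (Cell Titer Glo, 30 min RT), normalised to DMSO and tetra n-octyl ammonium bromide controls. Cells were ME-180 AP-1-bla in 0.5% dialyzed FBS Opti-MEM, with a 5 h, 37 °C compound exposure.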

[9] = qHTS assay to identify small molecule agonists of the AP-1 signaling pathway (AID 1159526)
[10] = qHTS assay to identify small molecule antagonists of the vitamin D receptor (VDR) signaling pathway - cell viability counter screen (AID 743225; active means well fitted curve in the direction sought with a large enough effect in the repeat runs; an effect the other way counts as inactive or inconclusive; further: nearly all actives have a fitted effect of over 50% in size)
Method in brief: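 Cytotoxicity counter screen read by CellTiter-Glo luminescence (30 min, room temperature) in the same wells as the VDR-bla antagonist readout. HEK 293T VDR-UAS-bla cells had 16 h at 37C with compound and 3 nM (final) 1-alpha,25-dihydroxyvitamin D3, then 2 h with FRET substrate.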

SMILES	Potency [1]	outcome [2]	Potency [3]	Potency [4]	Potency [5]	Potency [6]	Potency [7]	Potency [8]	outcome [9]	Potency [10]
Cc1cc2nc3c(=O)[nH]c(=O)nc-3n(C[C@H](O)[C@H](O)[C@H](O)CO)c2cc1C	inactive	inactive	inactive	inactive	inactive	inactive	inactive	inactive	inactive	
OC[C@H]1O[C@@H]2O[C@H]3[C@H](O)[C@@H](O)[C@@H](O[C@H]4[C@H](O)[C@@H](O)[C@@H](O[C@H]5[C@H](O)[C@@H](O)[C@@H](O[C@H]6[C@H](O)[C@@H](O)[C@@H](O[C@H]7[C@H](O)[C@@H](O)[C@@H](O[C@H]8[C@H](O)[C@@H](O)[C@@H](O[C@H]1[C@H](O)[C@H]2O)O[C@@H]8CO)O[C@@H]7CO)O[C@@H]6CO)O[C@@H]5CO)O[C@@H]4CO)O[C@@H]3CO	inactive	inactive	inactive	inactive	inactive	inactive	inactive	inactive	inactive	inactive
Cc1ccc(C)c(O)c1C	inactive	inactive	inactive	inactive	inactive	inactive	inactive	inactive	inactive	inactive
O=C(O)c1ccccc1Nc1cccc(C(F)(F)F)c1	inactive	inactive	inactive	inactive	inactive	inactive	inactive	inactive	inactive	inactive
O=c1oc(=O)c2cc3c(=O)oc(=O)c3cc12	inactive	inactive	inactive	inactive	inactive	inactive	inactive	inactive	inactive	inactive
CC(=O)c1ccccn1	inactive	inactive	inactive	inactive	inactive	inactive	inactive	inactive	inactive	
CCCCNS(=O)(=O)c1ccccc1	inactive	inactive	inactive	inactive	inactive	inactive	inactive	inactive	inactive	
O=C(OCc1ccccc1)c1ccccc1O	inactive	inactive	inactive	inactive	inactive	inactive	inactive	inactive	inactive	
CCCCC(CC)COP(=O)(OCC(CC)CCCC)OCC(CC)CCCC (configuration not stated)	inactive	inactive	inactive	inactive	inactive	inactive	inactive	inactive	inactive	
Cc1c(C(N)=O)cc([N+](=O)[O-])cc1[N+](=O)[O-]	inactive	inactive	inactive	inactive	inactive	inactive	inactive	inactive	inactive	
Cc1[nH]c(=O)c(C#N)cc1-c1ccncc1	inactive	inactive	inactive	inactive	inactive	inactive	inactive	inactive	inactive	inactive
O=P(O)(O)O	inactive	inactive	inactive	inactive	inactive	inactive	inactive	inactive	inactive	
CCCCCCCCCCCO	inactive and 49 µM (active)	inactive	inactive and 49 µM (active)	inactive	inactive	inactive	inactive	inactive	inactive	inactive
O=C(/C=C/C=C/c1ccc2c(c1)OCO2)N1CCCCC1	inactive	inactive	inactive	inactive	inactive	inactive	inactive	inactive	inactive	
COc1ccccc1/C=C/C=O	inactive	inactive	inactive	inactive	inactive	inactive	inactive	inactive	inactive	inactive
O=CCc1ccccc1	inactive	inactive	inactive	inactive	inactive	inactive	inactive	inactive	inactive	inactive
c1cc(N(CC2CO2)CC2CO2)ccc1OCC1CO1 (configuration not stated)	inactive	inactive	inactive	inactive	inactive	inactive	54.5 µM (active) and 61.1 µM (active)	inactive	inactive	inactive
CC(C)=CCCC(C)CCO (configuration not stated)	inactive	inactive	inactive	inactive	inactive	inactive	inactive	inactive	inactive	inactive
CCCCOCCOCCO	inactive	inactive	inactive	inactive	inactive	inactive	inactive	inactive	inactive	inactive
C[C@]12CCC(=O)C=C1CC[C@@H]1[C@@H]2C(=O)C[C@@]2(C)[C@H]1CC[C@]2(O)C(=O)CO	24.5 µM (active) and inactive	inactive	inactive	inactive	inactive	inactive	inactive	inactive	inactive	inactive
COc1ccc(OC)c(C(O)CNC(=O)CN)c1 (configuration not stated)	inactive	inactive	inactive	inactive	inactive	inactive	inactive	inactive	inactive	inactive
CCCc1c(OCCCCc2nn[nH]n2)ccc(C(C)=O)c1O	inactive	inactive	inactive	inactive	inactive	inactive	inactive	inactive	inactive	inactive
O=C(/C=C/c1ccccc1)OCc1ccccc1	inactive	inactive	inactive	inactive	inactive	inactive	inactive	inactive	inactive	inactive
